The supplement of paper PMC5407854, “Inhibitor of ppGalNAc-T3-mediated O-glycosylation blocks cancer cell invasiveness and lowers FGF23 levels” (eLife, 2017)
The full ranking holds about 1,700 compounds; the median of “T3 sensor activation Q score (MG/GFP ratio z-score vs DMSO controls)” is about 0.25, and the highest 2% start at about 1.9. Shown is part of a subset that was picked to be rich in the highest values.

These compounds were tested on ppGalNAc-T3 sensor (assay: T3 sensor activation Q score (MG/GFP ratio z-score vs DMSO controls) (SD units); higher = more sensor activation (inhibition of ppGalNAc-T3 glycosylation)). Details: HEK293 sensor cells; 10 µM; 6 h.
Experimental: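 Cells were treated with compound at 10 uM for 6 h, then MG/GFP ratio was read by flow cytometry (10,000 cells per well, duplicate wells). Q = (R - R_neg)/SD_neg relative to DMSO vehicle controls; the signal rises when the glycosyltransferase is inhibited.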

SMILES | T3 sensor activation Q score
C[C@H]1CC[C@@]2(C)[C@@H](CC[C@@H]3[C@@H]2CC[C@]2(C)[C@@H](O)CC[C@@H]32)C1 | 3
c1ccc2nc(OCCN3CC3)ccc2c1 | 1
C1CC2NCCC3NCCC(N1)N32 (stereo not given) | -0.95
CC12CCC3C(CCC4Cc5[nH]c6ccccc6c5CC43C)C1CCC2O (stereo not given) | 0.6
CN1C2c3ccccc3C3C4c5ccccc5C(C31)C(C2[N+](=O)[O-])N4C (stereo not given) | 1.1
O=C(NC(=O)c1c(F)cccc1F)Nc1cc(Cl)c(F)c(Cl)c1F | -0.65
Oc1cccc2nc3ccccc3nc12 | -0.35
O=c1cccc2n1C[C@H]1C[C@@H]2CN2CCCC[C@@H]12 | 0.2
Nc1nc(N)c2cnnn2n1 | 0.5
c1ccc2c(c1)Sc1ccccc1N2CC1CN2CCC1CC2 (stereo not given) | -0.15
CC(CC(C#N)(c1ccccc1)c1ccccc1)N1CCCCC1 (stereo not given) | 0.05
NC(=S)c1cn([C@@H]2O[C@H](CO)[C@@H](O)[C@H]2O)c2ncnc(N)c12 | 4.95
CC12CCC3C(CC=C4CC(O)CCC43C)C1C/C(=C\N1CCCC1)C2=O (stereo not given) | 1.9
CN1C(=O)CC[C@@]2(C)C1=CC[C@@H]1[C@@H]2CC[C@@]2(C)[C@H]1CC[C@]2(C)O | 0.4
CC[C@@]1(O)C(=O)OCc2c1cc1n(c2=O)Cc2cc3ccccc3nc2-1 | -1.75
Cn1cc(C=O)c2nccnc21 | -1.5
CCC1CCC(C)N(N=O)C1 (stereo not given) | 1.05
C=CCNC(=S)Nc1ccc(OC(=O)Nc2ccc(Cl)c(Cl)c2)cc1 | 0.4
COc1ccc2c(c1)NP(=S)(Oc1ccccc1)N2 (stereo not given) | -0.15
O=C1N(c2nncs2)CCN1[N+](=O)[O-] | 2.65
CC(=O)Nc1cc([As](=O)(O)O)ccc1O | 1.4
FCCN(CCF)c1cccc(Cl)c1 | 1.9
CC1(C)CC(=O)CC(C)(C)N1O | -1.9
CCOC(=O)c1ccc2[nH]c(-c3ccc(S(=O)(=O)F)cc3)cc(=O)c2c1 | 0.95
O=C(OC1CCCCC1)c1ccccc1C(=O)OC1CCCCC1 | 0.2
